Laboratory results published in PubChem BioAssay AID651692 (Broad Institute, 2012).
Potency and affinity values are given separately. The source made the active and inactive calls.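 Rule for the calls: active = fitted half-maximal concentration for loss of cell signal no higher than twice the top valid tested concentration; inconclusive = flat curve at 30 to 70% inhibition, or poor fit; inactive = flat within 30%, signal rise, or potency above limit.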

Assay: cytotoxicity toward MDA-MB-231 breast cancer cells – cell-based, CellTiter-Glo luminescence, cherry-pick, cytotoxicity control for RAD54 inhibitor project, dose response (AID 651692);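 note: more negative values mean stronger loss of viable cell signal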
Details: MDA-MB-231 viability, 24 h; series mostly up to 26 µM

| SMILES | outcome |
| --- | --- |
| COc1cc2c(C#N)c(N3CCN(C)CC3)nc(N)c2c(N)n1 | inactive |
| CC(=O)Nc1sc2c(c1-c1nc3ccccc3s1)CN(C(C)C)CC2 | inactive |
| COc1cccc(-c2cc(NC=O)c3ncc(-c4cccc(C(=O)NCCN(C)C)c4)n3c2)c1 | inactive |
| CCCN(CCC)CCCNC(=O)c1cc2c(=O)n(C)c3ccccc3c2n1C | inactive |
| CC(N)c1csc(Nc2nncc3ccccc23)n1 (stereo not drawn) | inactive |
| COc1cc(-c2cnc3c(NC=O)cc(-c4cccc(C(=O)NCCN(C)C)c4)cn23)cc(OC)c1OC | inactive |
| Cc1cc(NCCCN(C)C)n2c(nc3ccccc32)c1C#N | inactive |
| CCN(CC)CCN1CCN(c2cncc(-c3cccc(N)c3)n2)CC1 | inactive |
| Cc1c(OCC(=O)NC2CC(C)(C)NC(C)(C)C2)ccc2c1oc(=O)c1ccccc12 | inactive |
| CN(C)CCCNc1ncnc2sc(-c3ccccc3)cc12 | inactive |
| CCN(CC)CCN(C(=O)c1ccc2ncsc2c1)c1nc2cc3c(cc2s1)OCO3 | inactive |
| Cc1ccsc1-c1cc2nc(NCCCN(C)C)n(C)c(=O)c2s1 | inactive |
| NC1CCN(c2c(F)cc3c(=O)c(C(=O)O)cn(C4CC4)c3c2Cl)C1 (stereo not drawn) | inactive |
| CCc1ccc2nc3nc(C)cc(C)c3c(N)c2c1 | inactive |
| CN(C)c1cc(NC(=O)CNC(C)(C)C)c2ccccc2n1 | inactive |
| COc1cc2c3c(cccc3c1)C(=O)N(CCN1CCCC1)C2=O | inactive |
| CN(C)CCCNc1nc2cc(-c3ccccc3)sc2c(=O)n1C | inactive |
| CCn1c(=N)c(C(=O)NC)cc2c(=O)n3cccc(C)c3nc21 | inactive |
